Measured values taken from PubChem BioAssay (NCATS).
Records with an inconclusive call do not appear. The source made the active and inactive calls. Calls come from the whole dose curve; as a rule, active = well fitted cell-killing curve with a large enough effect; inconclusive = small, poorly fitted or top-dose-only effect, or effect the other way; inactive = flat fitted curve, though single readings scatter.

Each compound was assayed on HeLa (assay: Primary qHTS to identify gynecologic anti-cancer compounds using libraries of approved drugs and bioactive compounds (AID 1345084; note: nearly all actives have a fitted effect of over 55% in size)). Details: Gynecologic cancer cell panel viability, ATPlite luminescence, 48 h; series mostly up to 57.5 µM; activity change, negative = cytotoxicity: at the top concentration.
In short: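 Cytotoxicity screen measuring ATP content by luciferase luminescence. Each compound is applied at five concentrations for 48 h at 37 C with 5% CO2.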
% is set by controls: 0 for no effect and ±100 for the full control effect; potency is the fitted concentration of half-maximal effect.

Row | SMILES | activity change, negative = cytotoxicity | Potency
1 | C=C1[C@@H]2CC[C@@H]3[C@@](CCC4C(C(=O)O)(C(=O)O)C[C@@H](O[C@@H]5O[C@H](CO)[C@@H](O)[C@H](O)[C@H]5OC(=O)CC(C)C)C[C@]43C)(C2)[C@H]1O (some centres not stated) | -2.82% [at 25.3 µM] (inactive) | 
2 | N[C@@]1(C(=O)O)CC[C@H]2[C@H](C(=O)O)[C@H]21 | 15.7% (inactive) | 
3 | C[C@@H]1O[C@@H](O[C@H]2[C@@H]3C=CO[C@@H](O[C@@H]4O[C@H](CO)[C@@H](O)[C@H](O)[C@H]4O)[C@@H]3[C@@]3(CO)O[C@@H]23)[C@H](OC(=O)/C=C/c2ccccc2)[C@H](O)[C@H]1O | 7.82% [at 25.3 µM] (inactive) | 
4 | C[C@@H]1CC[C@]2(C(=O)O[C@@H]3O[C@H](CO)[C@@H](O)[C@H](O)[C@H]3O)CC[C@]3(C)C(=CCC4[C@@]5(C)C[C@@H](O)[C@H](O)[C@](C)(C(=O)O)C5CC[C@]43C)[C@@H]2[C@]1(C)O (some centres not stated) | 9.46% [at 25.3 µM] (inactive) | 
5 | C=C1CN(Cc2ccc(C(=O)Nc3ccccc3N)cc2)C(=O)c2ccccc21 |  | 3.55 µM (active)
6 | COc1ccc(C(=O)n2c(C)c(Cc3cccc(O[C@@H](C)C(=O)O)c3)c3cc(OC(F)(F)F)ccc32)cc1 | 8.41% (inactive) | 
7 | Cc1ccc([N+](=O)[O-])cc1S(=O)(=O)N(C)/N=C/c1cnc2ccc(Br)cn12 |  | 0.316 µM (active)
8 | C[C@@H]1O[C@@H](O[C@@H]2[C@@H](O)[C@H](O[C@H]3CC[C@@]4(C)C(CC[C@]5(C)C4CC=C4[C@@H]6CC(C)(C)CC[C@]6(C(=O)O[C@@H]6O[C@H](CO)[C@@H](O)[C@H](O)[C@H]6O)CC[C@]45C)C3(C)C)O[C@H](C(=O)O)[C@H]2O)[C@H](O)[C@H](O)[C@H]1O (some centres not stated) | 2.44% [at 11.6 µM] (inactive) | 
9 | CCOC(=O)C(CCc1ccccc1)NC(C)C(=O)N1C(=O)N(C)CC1C(=O)O (configuration not stated) | 6.32% (inactive) | 
10 | CC1=CCC2C(C)(C)CCC[C@]2(C)[C@@]12CC[C@](C)(CC(=O)O)O2 (some centres not stated) | 15.6% [at 38.5 µM] (inactive) | 
11 | CC1CCC2C(C)(C)[C@@H](O)CC[C@]2(C)C12Cc1c(O)cc3c(c1O2)CN(C(CCC(=O)O)C(=O)O)C3=O (some centres not stated) | 4.99% [at 25.3 µM] (inactive) | 
12 | Cc1cc(NC(=O)Nc2ccc(F)c(F)c2)n(-c2ccccc2)n1 | 4.31% (inactive) | 
13 | CC(/C=C/C1=CC2=CC(=O)C(C)(O)C(O)C2=CO1)=C\C(C)CCO (configuration not stated) | 2.92% [at 38.5 µM] (inactive) | 
14 | CO[C@H]1C[C@@H]2CC[C@@H](C)[C@@](O)(O2)C(=O)C(=O)N2CCCC[C@H]2C(=O)O[C@H]([C@H](C)C[C@@H]2CC[C@H](n3cnnn3)[C@H](OC)C2)CC(=O)[C@H](C)/C=C(\C)[C@@H](O)[C@@H](OC)C(=O)[C@H](C)C[C@H](C)/C=C/C=C/C=C/1C | 1.61% [at 25.3 µM] (inactive) | 
15 | Cn1c(=O)cc(N2CCCC(N)C2)n(Cc2cc(F)ccc2C#N)c1=O (configuration not stated) | -2.54% (inactive) | 
16 | CCN1CCN(Cc2ccc(NC(=O)c3ccc(C)c(/C=C/c4cnc5[nH]ccc5c4OC)c3)cc2C(F)(F)F)CC1 |  | 15.8 µM (active)
17 | COc1c(Nc2ncc(Cl)c(N[C@H]3[C@@H](C(N)=O)[C@@H]4C=C[C@H]3C4)n2)ccc2c1CC[C@@H](N1CCOCC1)CC2 | -14.4% (inactive) | 
18 | CNC(=S)NS(=O)(=O)c1cc(CCNC(=O)c2cc(Cl)ccc2OC)ccc1OC | -6.62% (inactive) | 
19 | COc1ccc(CC2NCCc3c2[nH]c2ccc(C)cc32)cc1OC (configuration not stated) | -1.77% (inactive) | 
20 | O=C(/C=C/c1cccc(S(=O)(=O)Nc2ccccc2)c1)NO |  | 4.47 µM (active)
21 | Cc1cccc(C)c1-n1c(=O)c2cnc(Nc3ccc(N4CCN(C)CC4)cc3)nc2n2c3ccccc3nc12 |  | 6.31 µM (active)
22 | NC1CCC(Nc2cc(-c3cccc(NCc4cccc(F)c4)n3)c(Cl)cn2)CC1 (configuration not stated) |  | 0.355 µM (active)
23 | C=C[C@]1(C)C[C@H](O)[C@@H]2[C@H](OC(=O)[C@@H]2C)C1/C(C)=C/O[C@@H]1O[C@H](CO)[C@@H](O)[C@H](O)[C@H]1O (some centres not stated) | 0.837% [at 25.3 µM] (inactive) | 
24 | C[C@H](NC(c1cccc(C[P+](=O)O)c1)[C@H](C)O)c1ccc(Cl)c(Cl)c1 (some centres not stated) | 8.15% (inactive) | 
25 | O=C(N/N=C/c1ccc(O)c(O)c1)c1cc2ccccc2cc1O | -8.16% [at 25.3 µM] (inactive) | 
26 | CO[C@H]1C[C@@H]2CC[C@@H](C)[C@@](O)(O2)C(=O)C(=O)N2CCCC[C@H]2C(=O)O[C@H]([C@H](C)C[C@H]2CC[C@@H](OP(C)(C)=O)[C@H](OC)C2)CC(=O)[C@H](C)/C=C(\C)[C@@H](O)[C@@H](OC)C(=O)[C@H](C)C[C@H](C)/C=C/C=C/C=C/1C | 8.11% [at 38.5 µM] (inactive) | 
27 | CC(C)=CCC/C(C)=C/CO[C@@H]1O[C@H](CO)[C@@H](O)[C@H](O)[C@H]1O | -3.98% [at 38.5 µM] (inactive) | 
